About 83,000 compounds went through this panel and 20% of them were active in at least one assay; those are over-represented in the sample as a whole.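 Growth was measured after 48 h exposure to one concentration of compound in 96-well plates. Values under 10 count as active.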 Unmarked numbers belong to inactive results. Calls of active or inactive are those of the source.
Assays:
Test in all cases: NCI-60 one-dose screen, 48 h (100 = growth as untreated, 0 = no growth, -100 = all killed)
SK-MEL-2 melanoma = details: 10 µM unless noted
EKVX NSCLC = details: 10 µM
SN12C renal = details: 10 µM unless noted
UO-31 renal = details: 10 µM unless noted
TK-10 renal = details: 10 µM unless noted
ACHN renal = details: 10 µM unless noted
A498 renal = details: 10 µM unless noted
CCRF-CEM leukemia = details: 10 µM
MOLT-4 leukemia = details: 10 µM unless noted
CAKI-1 renal = details: 10 µM unless noted

Structure (SMILES)	growth (SK-MEL-2 melanoma)	growth (EKVX NSCLC) [%]	growth (SN12C renal) [%]	growth (UO-31 renal)	growth (TK-10 renal)	growth (ACHN renal)	growth (A498 renal)	growth (CCRF-CEM leukemia)	growth (MOLT-4 leukemia)	growth (CAKI-1 renal)
COc1ccc2c(c1)/C(=C1/S/C(=N/c3nnc(C)s3)NC1=O)C(=O)N2Cc1ccc(Br)cc1	25.6%	31.8	43.4	42.6%	35%	36.2%	4.62% (active)	21.2%	20.7%	–
CC(=N\N=C(N)N)/C(=N/N=C(N)N)c1ccccc1	84.6%	68.6	107	82.9%	91.1%	106%	–	32.2%	48.9%	–
CCCNC(=O)Oc1ccc(/C(=C(/C)Cc2ccc(OC)cc2)c2ccc(OCCN3CCCCC3)cc2)cc1	99.5%	76.6	84.9	60.8%	81.1%	102%	–	70.8%	–	–
COc1ccc(-c2nc(SCC(C)C)nc(Nc3ccccc3)c2C#N)cc1	111%	85	60.2	56.8%	46.9%	27.4%	–	64.6%	88.2%	–
C[C@@H](c1ccc2c(c1)[nH]c1ccc(Cl)cc12)c1nc2ccccc2[nH]1	108%	92.6	89.6	56.6%	136%	96.5%	111%	–	92.4%	–
O=C1N/C(=N\c2nnc(-c3ccc(O)cc3)s2)S/C1=C\c1ccccc1O	103%	101	93.2	72.4%	97.9%	97.8%	107%	95.8%	100%	–
CCNc1nnc(COc2ccc(CNC(=O)CCCC/C=C/C(C)C)cc2OC)o1	104%	96.7	104	84.2%	107%	101%	109%	97.5%	104%	–
Cc1c(CN(C)C)cc(C(C)C)cc1C(C)C	107%	106	96.9	–	94.9%	112%	94.8%	–	–	103%
COc1cc(NC(C)CCCN)c2nccc(C)c2c1OC (centres undefined)	95.2%	99.4	82	89.5%	–	100%	83.7%	64.8%	73.1%	99.9%
O=C1CSC(c2ccccc2Cl)N1c1nnc(-c2ccncc2)o1 (centres undefined)	101%	93.2	98.3	90.8%	–	94.3%	72.4%	102%	94.3%	107%
O=C(CN1C(=O)NC(c2ccccc2)(c2ccccc2)C1=O)c1ccc(N2CCCC2)cc1	91.1%	82.4	103	66.6%	–	89.9%	61.9%	98.9%	70.5%	70.5%
COC(=O)c1ccc2[nH]c(O)c(C(=Nc3ccc(N(C)C(=O)CN4CCN(C)CC4)cc3)c3ccc(N)cc3)c2c1	93.1%	95.5	50.4	–	76.4%	94.7%	92.7%	60.4%	52.3%	63.9%
CCCNC(=O)Oc1ccc(/C(=C(/C)Cc2ccc(OC)cc2)c2ccc(OCCN3CCCC3)cc2)cc1	98.8%	70.1	71.3	50.3%	83.4%	78.6%	–	50.7%	52.8%	–
O=Nc1c(-c2c(O)[nH]c3cc(Br)ccc23)[nH]c2ccccc12	-66.5% (active)	29.8	16.7	–	-10.5% (active)	0.906% (active)	-82% (active)	-6.73% (active)	-68.9% (active)	2.36% (active)
COc1ccccc1C(=O)Nc1cccc(-c2cc(=O)c3c(OC)c(OC)c(OC)cc3o2)c1	31.1%	61.7	41	15.3%	–	43%	–	16%	28.8%	65.1%
CCCCCCCCCCCCc1ccc([N+](CC)(CC)CC)cc1	42.7%	41	33.5	–	67.1%	85%	60%	33%	51.9%	88.7%

Structure (SMILES)	growth (SK-MEL-2 melanoma)	growth (EKVX NSCLC) [%]	growth (SN12C renal) [%]	growth (UO-31 renal)	growth (TK-10 renal)	growth (ACHN renal)	growth (A498 renal)	growth (CCRF-CEM leukemia)	growth (MOLT-4 leukemia)	growth (CAKI-1 renal)
CCOC(=O)C1=NN(c2ccccc2)C2=NC(=O)/C(=C\c3cn(-c4ccccc4)nc3-c3cc4ccccc4o3)C(=O)N12	99.3%	90.2	94.3	68.5%	–	94.8%	112%	95.8%	96.3%	–
COc1nc(OC)nc(-c2cc(C(=O)c3ccc(Br)cc3)n3cc(C)cc(C)c23)n1	68.1%	68.1	48	71%	–	18.5%	71.3%	83.8%	96.6%	64.8%
O=c1oc2ccc3ccccc3c2cc1-c1ccnc2[nH]c(=S)[nH]c(=O)c12	104%	101	93.1	66.5%	–	107%	107%	82.6%	87.4%	–
CC(=O)OCC(=O)[C@@]1(O)[C@H](C)C[C@H]2[C@@H]3C=C(C)C4=Cc5c(cnn5-c5ccc(F)cc5)C[C@]4(C)[C@H]3[C@@H](O)C[C@@]21C	22.5%	28.5	40.5	3.92% (active)	19.7%	13.5%	–	6.74% (active)	1.22% (active)	–
COc1ccc(/C=C(/C(=O)N2CCN(c3ccc(C)cc3)CC2)c2cc(OC)c(OC)c(OC)c2)cc1N	23.7%	45.5	28.8	51.2%	–	30.5%	-11.1% (active)	13.4%	17.5%	–
Cc1nc2c(nnn2-c2ccccc2)c2nc(-c3ccccc3)oc(=O)c12	108%	99.3	103	86.5%	–	105%	98.6%	111%	112%	93.8%
Cc1ccc(NCc2cn(-c3ccc(C(=O)O)cc3)nc2-c2ccc(C(=O)O)cc2)cc1	94.3%	106	108	90.6%	99%	108%	–	104%	105%	–
COc1cc(OC)c2c(=O)cc(-c3ccccc3)oc2c1	103%	103	93	–	85.9%	103%	77.1%	26.9%	–	86.4%
COc1ccc(Cn2cc3c(c2-c2ccccc2)CCc2cnoc2-3)cc1OC	48%	46.5	49.5	35.3%	–	57.7%	18.5%	17.1%	35.9%	18.9%
O=C1/C(=C\c2cn(-c3nc(N4CCOCC4)nc(N4CCOCC4)n3)c3ccccc23)c2ccccc2N1c1c(Cl)cccc1Cl	74%	61	64.8	24.6%	–	72.7%	-43.7% (active)	64.5%	60.5%	–
O=C(Nc1cccc(Cn2c(=O)[nH]c3ccc(Oc4ncccn4)cc3c2=O)c1)c1cc(Cl)cc(Cl)c1	55.1%	72.3	59.4	65.6%	–	19.8%	85.3%	77.9%	63.8%	91%
COc1ccc(C(O)(c2ccccc2)C(C(=O)O)c2ccccc2)cc1 (centres undefined)	104%	111	100	81.6%	–	106%	–	102%	102%	102%
Ic1ccc(SSc2ccc(I)cc2)cc1	105%	99.9	71.3	60.5%	84.4%	113%	–	17%	32%	–
COc1ccc2oc(=O)cc(CN3C(=O)S/C(=C\c4ccc(Cl)cc4)C3=O)c2c1	106%	93	108	83.4%	–	105%	106%	86.5%	89.2%	–
COc1cc(-c2cc3cnccc3c3nc(N)c4ccncc4c23)cc(OC)c1OC	70.1%	55.3	40.7	–	22.6%	34.5%	-16.8% (active)	36.5%	–	43.6%

Reference: PubChem BioAssay (NCI)
